# The supplement of paper PMC11624193, “Coupling cellular drug-target engagement to downstream pharmacology with CeTEAM” (Nature Communications, 2024)
# “And” between values parts separate entries of the source, which are not always exact repeats. Identical values can stand only once. Unmarked numbers belong to inactive results.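 Rule for the calls: active = log2 fold change beyond 2 SD from the library mean after excluding viability outliers; inactive = within 2 SD.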
# Molecular target: PARP1 L713F-nLuc biosensor (HCT116) (UniProt P09874)
# Sequence (P09874 whole entry L713F, looked up): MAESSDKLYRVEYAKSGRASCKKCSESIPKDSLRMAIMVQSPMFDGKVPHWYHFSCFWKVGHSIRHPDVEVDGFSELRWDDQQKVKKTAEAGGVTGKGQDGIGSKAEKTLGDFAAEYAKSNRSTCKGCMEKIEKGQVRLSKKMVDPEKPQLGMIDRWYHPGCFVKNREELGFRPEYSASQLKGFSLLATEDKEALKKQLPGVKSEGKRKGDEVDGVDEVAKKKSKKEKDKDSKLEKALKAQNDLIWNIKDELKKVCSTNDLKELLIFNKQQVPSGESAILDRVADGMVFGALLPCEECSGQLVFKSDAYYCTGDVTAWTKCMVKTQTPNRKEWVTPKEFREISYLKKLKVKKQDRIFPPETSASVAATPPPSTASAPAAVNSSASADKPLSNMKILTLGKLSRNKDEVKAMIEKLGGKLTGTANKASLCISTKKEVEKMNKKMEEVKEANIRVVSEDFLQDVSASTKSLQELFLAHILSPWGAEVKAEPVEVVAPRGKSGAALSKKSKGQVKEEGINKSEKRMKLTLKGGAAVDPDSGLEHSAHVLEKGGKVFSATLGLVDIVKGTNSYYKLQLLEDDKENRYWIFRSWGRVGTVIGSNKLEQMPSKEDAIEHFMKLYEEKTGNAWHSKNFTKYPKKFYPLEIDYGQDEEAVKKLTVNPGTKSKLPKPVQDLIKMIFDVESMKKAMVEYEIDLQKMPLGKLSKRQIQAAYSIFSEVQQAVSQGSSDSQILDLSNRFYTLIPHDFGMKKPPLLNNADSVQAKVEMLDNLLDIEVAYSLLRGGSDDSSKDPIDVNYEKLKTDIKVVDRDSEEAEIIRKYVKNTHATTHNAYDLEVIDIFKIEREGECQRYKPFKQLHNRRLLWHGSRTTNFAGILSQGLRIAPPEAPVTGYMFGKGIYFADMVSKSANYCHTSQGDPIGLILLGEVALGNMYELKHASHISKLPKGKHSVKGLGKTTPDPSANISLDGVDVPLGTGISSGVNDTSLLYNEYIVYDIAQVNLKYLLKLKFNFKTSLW
# Test: PARP1 L713F-nLuc/akaLuc ratio relative to DMSO control (biosensor stabilization) (fold change); higher = more PARP1 biosensor stabilization (target engagement / stabilizer), active = hit call of the paper
# Settings: stock concentration (mM; final µM = stock mM x 1): 10; 24 h
row,Compound,PARP1 L713F-nLuc/akaLuc ratio
1,CS(=O)(=O)CCNCc1ccc(-c2ccc3ncnc(Nc4ccc(OCc5cccc(F)c5)c(Cl)c4)c3c2)o1 [Lapatinib],0.617
2,C[C@H](Nc1cc(-c2cnn(C)c2)cc(Nc2cnccn2)n1)c1ccc(F)cc1 [Ilginatinib],0.485
3,COc1cc2ncnc(Nc3ccc(F)c(Cl)c3)c2cc1OCCCN1CCOCC1 [Gefitinib (ZD1839)],1.04
4,O=C(O)CCNc1cc(N2CCc3ccccc3CC2)nc(-c2ccccn2)n1,0.92
5,N#Cc1ccc2[nH]c(O)c(-c3ccc(CN4CCOCC4)cn3)c2c1,0.881
6,CC[C@@](C)(Nc1ccnc(-c2c[nH]c3ncccc23)n1)C(=O)NCC(F)(F)F [Decernotinib],0.707
7,C[C@]12CC[C@@H]3c4ccc(O)cc4C[C@@H](CCCCCCCCC[S+]([O-])CCCC(F)(F)C(F)(F)F)[C@H]3[C@@H]1CC[C@@H]2O (stereo partly specified) [Fulvestrant],0.949
8,COc1cc(-c2cn(C)c(=O)c3cnccc23)cc(OC)c1CN1CCN(CCCCCOc2cc(-c3scnc3C)ccc2CNC(=O)[C@@H]2C[C@@H](O)CN2C(=O)[C@@H](NC(=O)C2(F)CC2)C(C)(C)C)CC1,0.634
9,"O=c1[nH]cc(F)c(=O)[nH]1 [Fluorouracil (5-Fluoracil, 5-FU)]",0.702
10,Nc1ncn([C@H]2C[C@H](O)[C@@H](CO)O2)c(=O)n1 [Decitabine],3.01 (active)
11,N#Cc1c(O)c2c(-c3ccc(-c4ccccc4O)cc3)csc2[nH]c1=O,0.692
12,Cn1cc(CCn2cnc(-c3cnn(C)c3)c2-c2ccc(C#N)cc2)cn1,0.997
13,COc1cc2cc(Oc3ccc4ccc(=O)oc4c3)c(=O)oc2cc1O [Daphnoretin],0.72
14,COc1ccc(C2(CNC(=O)c3ccc(NC(=O)c4ccco4)cc3)CCOCC2)cc1,1.23
15,Cc1cnc(-c2ccccc2C(C)C)nc1NCc1ccc(-n2ccnn2)cc1,0.718
16,CC1(C)c2cccc(C(=O)NO)c2CN1c1cnc(C(F)(F)F)cn1,0.913

row,Compound,PARP1 L713F-nLuc/akaLuc ratio
1,Cc1ccc(Oc2nc3cc(-c4ccc(-c5ccccc5)cc4)c(Cl)cc3[nH]2)cc1C(=O)O,0.635
2,CCC(Sc1nnc2c(n1)[nH]c1ccccc12)C(=O)N1c2ccccc2Sc2ccccc21 (stereo unspecified) [Inauhzin],0.33 (active)
3,CCCCCCCc1ccc(CCc2cccc(O)c2C(=O)O)cc1,0.768
4,NS(=O)(=O)NCCNc1nonc1/C(=N/O)Nc1ccc(F)c(Br)c1,0.587
5,CCN(CC)CCNC(=O)c1c(C)[nH]c(/C=C2\C(=O)Nc3ccc(-c4csc(-c5ccccc5)n4)cc32)c1C [Amcasertib (BBI503)],0.885
6,CCNC(=O)NCCSC[C@H]1O[C@@H](n2cnc3c(N)ncnc32)[C@H](O)[C@@H]1O,0.751
7,CC(C(=O)Nc1cccc(/N=C/c2c(O)ccc3ccccc23)c1)c1ccccc1 (stereo unspecified) [Salermide],0.605
8,CCCC(CCC)C(=O)O [Valproic acid],1.52
9,COCCNCc1ccc(-c2cc3nccc(Oc4ccc(NC(=O)C5(C(=O)Nc6ccc(F)cc6)CC5)cc4F)c3s2)nc1 [Sitravatinib (MGCD516)],1.48
10,CC1(C)Oc2cc(N3CCN(C(=O)OCc4ccccc4)CC3)c([N+](=O)[O-])cc2-c2c1cnn2-c1ccc(C(=O)O)cc1 [Lin28-let-7a antagonist 1],0.959
11,Cc1cc(Nc2cc(CN3CCOCC3)c3nc(C)c(Cc4ccc(Cl)cc4F)n3n2)n[nH]1,1.18
12,CC(=O)Nc1ccc(C(=O)Nc2ccc(F)cc2N)cc1,0.984
13,Nc1cc(F)ccc1NC(=O)/C=C/c1cnn(C/C=C/c2ccccc2)c1,0.76 and 0.99
14,Clc1ccc(C(c2ccccc2Cl)C(Cl)Cl)cc1 (stereo unspecified) [Mitotane],0.67
15,CC(=O)O[C@H]1C(=O)[C@@]2(C)[C@H]([C@H](OC(=O)c3ccccc3)[C@]3(O)C[C@H](OC(=O)[C@H](O)[C@@H](NC(=O)c4ccccc4)c4ccccc4)C(C)=C1C3(C)C)[C@]1(OC(C)=O)CO[C@@H]1C[C@@H]2O [Paclitaxel],2.97 (active)
